target: RBMY1E; assay: pooled miR-30 sensor sort-seq; sequence = guide strand; settings: shRNA
Further: reference of the scale not given here.

Sequence	sensor-assay potency score (higher = more potent)
AACTTGAGCTACCACATGCTTC	-1.03
TAACTTGAGCTACCACATGCTT	-1.09
TTTCTCGGGAACTTCGACGATT	-0.472

target: RBP1; assay: as above; settings: shRNA

Sequence	sensor-assay potency score (higher = more potent)
TCGTTGACCAACATCTTCCAGT	-0.239
TACTCCTCGAAATTCTCGTTGA	-0.0394
TTGTCATGCACTTGCGGTCATC	-1.49
TTCTCGTTGACCAACATCTTCC	-0.467
TTGACCAACATCTTCCAGTACC	-0.856
TTGCTTGCAGACCACACCTTCC	-0.849
AAGTCCATGATGTAGTTCCTAA	-0.968
TTCCTAAAAGTGCTCAGCGTGC	-1.04
ATTCTCGTTGACCAACATCTTC	-0.954
ACTGTTGTCATGCACTTGCGGT	-1.01
TTCCACTCTCATCTCTAGGTGC	-0.438
TTCTGCACACACTGGAGCTTGT	-0.8

target: RCSD1; assay: as above; settings: shRNA

Sequence	sensor-assay potency score (higher = more potent)
TTTGAGAACCGTAAACACTTTA	-0.421
TAGAACATTAAAAAGGAACTTT	0.0564
TAGCCTTTTCCATCTCTGCTTC	-0.0691
TTAAAAAGGAACTTTACCCAAG	-0.456
TATCTCTTCTAGTCCAGTGTTT	-0.522
TTGTTGTTGAACCAAGTCCATC	-1.65
TTCCTTAGCACCGTTCTGCTGA	0.0396
TTGAGAACCGTAAACACTTTAG	-0.662
TACAACTGTTGCTGCTACCTGC	0.0449
TAACTGATATTTGAGAACCGTA	-1.05
TTTGATACAATTTAGGGTCTTC	0.305
TTGAAAAGTTGTCTCTAGGGTT	-0.0262

target: RDH5; assay: as above; settings: shRNA

Sequence	sensor-assay potency score (higher = more potent)
ATGAGCTACATCCCGCCTCAGG	-1.65
TAGGTCCGGGTCACAGATCAGG	-1.62
TTAACGTGCATCTCCACCCACT	-0.757
TTTCAGGTACTTGGTGAGGAAG	-1.78
TTTCTCCAGACTCTCCAGGTTG	-1.05
TCAGTGATATCCAACAGGGTGG	-0.32
AAAATGAGCTACATCCCGCCTC	-0.19
TGCATTTTCAGGTACTTGGTGA	0.187
TGTGTTCACATTCAGCACCCGC	-1.07
TCGGAAGCCTCTCTGGTCCAGC	-1.15
TTCCTTAACGTGCATCTCCACC	-0.947
ATCAGTGATATCCAACAGGGTG	-0.912

— the OligoGym collection
